Results as given in PubChem BioAssay (EPA / NIEHS).
Active and inactive are the calls of the source. How the source made its calls: active means hit-call score of the fitted dose curve at least 0.9, where 1 is the maximum; inactive means score below 0.9.

Experiments:
Details in all cases: mRNA level, 48 h; actives raise or lower the signal
[1] = read-out: Glutamate-cysteine ligase catalytic (GCLC), GCLC (gene 2729); assay: LTEA_HepaRG_GCLC: Life Technologies and Expression Analysis (LTEA) Assay for Glutamate-cysteine ligase catalytic (GCLC) using HepaRG (AID 2283498)
Summary of the method: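 Differentiated human HepaRG cells, plated 48 h then switched to serum-free induction medium, were exposed in duplicate for 48 h to 8 half-log concentrations topping at 100 uM in 0.5% DMSO. GCLC mRNA was quantified by qRT-PCR against ACTB, GAPDH and POLR2A.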

[2] = read-out: growth arrest and DNA damage 45 (GADD45G), GADD45G (gene 10912); assay: LTEA_HepaRG_GADD45G: Life Technologies and Expression Analysis (LTEA) Assay for growth arrest and DNA damage 45 (GADD45G) using HepaRG (AID 2283499)
Summary of the method: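 GADD45G transcript level by qRT-PCR (housekeeping-normalized: ACTB, GAPDH, POLR2A) after 48 h chemical treatment of a single HepaRG lot in serum-free induction medium; eight-point half-log series up to 100 uM in 0.5% DMSO, duplicates, up- or down-regulation scored.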

[3] = read-out: Glutamate-cysteine ligase regulatory (GCLM), GCLM (gene 2730); assay: LTEA_HepaRG_GCLM: Life Technologies and Expression Analysis (LTEA) Assay for Glutamate-cysteine ligase regulatory (GCLM) using HepaRG (AID 2283500)
Summary of the method: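 Cells were plated, cultured 48 h, switched to serum-free induction medium, then dosed in duplicate for 48 h at eight half-log concentrations up to 100 uM. RNA was then profiled by qRT-PCR; gain or loss versus DMSO was fitted.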

[4] = read-out: Glutathione S-transferase M3 (GSTM3), GSTM3 (gene 2947); assay: LTEA_HepaRG_GSTM3: Life Technologies and Expression Analysis (LTEA) Assay for Glutathione S-transferase M3 (GSTM3) using HepaRG (AID 2283501)
Summary of the method: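 GSTM3 transcript levels came from Fluidigm TaqMan qRT-PCR normalized to three housekeeping genes, fitted in both directions against DMSO. HepaRG cultures received chemicals for 48 h in serum-free induction medium (0.5% DMSO), 8 half-log concentrations up to 100 uM, duplicate.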

[5] = read-out: Heat shock 70 kDa protein 1 (HSPA1A), gene 3303; assay: LTEA_HepaRG_HSPA1A: Life Technologies and Expression Analysis (LTEA) Assay for Heat shock 70 kDa protein 1 (HSPA1A) using HepaRG (AID 2283502)
Summary of the method: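 Readout is HSPA1A transcript level by microfluidic qRT-PCR, normalized to three housekeeping genes and analysed for gain or loss of signal relative to 0.5% DMSO. Human HepaRG cultures received test chemicals for 48 h at up to 100 uM.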

[6] = read-out: 3-Hydroxy-3-Methylglutaryl-CoA Synthase 2 (HMGCS2), HMGCS2 (gene 3158); assay: LTEA_HepaRG_HMGCS2: Life Technologies and Expression Analysis (LTEA) Assay for 3-Hydroxy-3-Methylglutaryl-CoA Synthase 2 (HMGCS2) using HepaRG (AID 2283504)
Summary of the method: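 Readout is HMGCS2 transcript by qRT-PCR, housekeeping-normalised (ACTB/GAPDH/POLR2A) and fitted bidirectionally against 0.5% DMSO. Differentiated HepaRG cells received chemicals 48 h, duplicate wells, eight half-log concentrations topping at 100 uM.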

[7] = read-out: HGF (gene 3082); assay: LTEA_HepaRG_HGF: Life Technologies and Expression Analysis (LTEA) Assay for Hepatocyte Growth Facto (HGF) using HepaRG (AID 2283505)
Summary of the method: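 HGF transcript was quantified by TaqMan qRT-PCR against three housekeeping genes after 48 h treatment of HepaRG cells. Exposure ran in duplicate over eight half-log steps topping at 100 uM in 0.5% DMSO vehicle.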

[8] = read-out: Insulin Like Growth Factor 1 (IGF1), IGF1 (gene 3479); assay: LTEA_HepaRG_IGF1: Life Technologies and Expression Analysis (LTEA) Assay for Insulin Like Growth Factor 1 (IGF1) using HepaRG (AID 2283506)
Summary of the method: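 HepaRG, plated 48 h, then switched to serum-free induction media; test chemical 8-pt half-log from 100 uM (0.5% DMSO), duplicate, 48 h. Lysis in RLT, TaqMan qRT-PCR, norm. ACTB/GAPDH/POLR2A. Bidirectional fit vs DMSO.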

[9] = read-out: Intercellular Adhesion Molecule 1 (ICAM1), ICAM1 (gene 3383); assay: LTEA_HepaRG_ICAM1: Life Technologies and Expression Analysis (LTEA) Assay for Intercellular Adhesion Molecule 1 (ICAM1) using HepaRG (AID 2283507)
Summary of the method: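 ICAM1 transcript levels measured by qRT-PCR, normalized to three housekeeping genes (ACTB, GAPDH, POLR2A), after 48 h chemical exposure of HepaRG cells. Duplicate eight-point half-log series from 100 uM in 0.5% DMSO; gain or loss fitted against vehicle.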

[10] = read-out: Insulin-like growth factor-binding protein 1 (IGFBP1), IGFBP1 (gene 3484); assay: LTEA_HepaRG_IGFBP1: Life Technologies and Expression Analysis (LTEA) Assay for Insulin-like growth factor-binding protein 1 (IGFBP1) using HepaRG (AID 2283508)
Summary of the method: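 Read-out is qRT-PCR transcript level normalized to three housekeeping genes, fitted in both directions against 0.5% DMSO. Differentiated HepaRG cells received eight half-log concentrations (top 100 uM) in duplicate for 48 h in serum-free induction medium.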

[11] = read-out: Interleukin 6 (IL6), IL6 (gene 3569); assay: LTEA_HepaRG_IL6: Life Technologies and Expression Analysis (LTEA) Assay for Interleukin 6 (IL6) using HepaRG (AID 2283509)
Summary of the method: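 Differentiated human HepaRG cells, plated 48 h then switched to serum-free induction medium, were exposed in duplicate for 48 h to eight half-log concentrations up to 100 uM in 0.5% DMSO. IL6 mRNA measured by qRT-PCR, normalized to ACTB/GAPDH/POLR2A.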

[12] = read-out: Potassium channel subfamily K member 1 (KCNK1), KCNK1 (gene 3775); assay: LTEA_HepaRG_KCNK1: Life Technologies and Expression Analysis (LTEA) Assay for Potassium channel subfamily K member 1 (KCNK1) using HepaRG (AID 2283511)
Summary of the method: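 Differentiated human HepaRG cells in serum-free induction medium were exposed in duplicate for 48 h to 8 half-log concentrations up to 100 uM in 0.5% DMSO. KCNK1 mRNA was measured by TaqMan qRT-PCR, normalized to ACTB, GAPDH and POLR2A, and fitted bidirectionally versus DMSO.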

[13] = read-out: JUN Transcription Factor, JUN (gene 3725); assay: LTEA_HepaRG_JUN: Life Technologies and Expression Analysis (LTEA) Assay for JUN Transcription Factor using HepaRG (AID 2283513)
Summary of the method: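 Cells plated 48 h, medium switched to serum-free induction medium, then dosed 48 h (100 uM top, half-log dilutions, 0.5% DMSO). RNA isolated; JUN measured by qRT-PCR against three housekeeping genes; gain or loss fitted relative to DMSO.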

[14] = read-out: Lipase C (LIPC), LIPC (gene 3990); assay: LTEA_HepaRG_LIPC: Life Technologies and Expression Analysis (LTEA) Assay for Lipase C (LIPC) using HepaRG (AID 2283514)
Summary of the method: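 Differentiated human HepaRG cells in serum-free induction medium were exposed in duplicate for 48 h to eight concentrations (top 100 uM, half-log steps, 0.5% DMSO). LIPC mRNA was quantified by TaqMan qRT-PCR, normalized to ACTB, GAPDH and POLR2A, with bidirectional fitting versus DMSO.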

[15] = read-out: Lipoprotein lipase (LPL), LPL (gene 4023); assay: LTEA_HepaRG_LPL: Life Technologies and Expression Analysis (LTEA) Assay for Lipoprotein lipase (LPL) using HepaRG (AID 2283515)
Summary of the method: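 Differentiated human HepaRG cells in serum-free induction medium were exposed in duplicate for 48 h to eight half-log concentrations (top 100 uM) in 0.5% DMSO. LPL mRNA was quantified by TaqMan qRT-PCR, normalized to ACTB, GAPDH and POLR2A.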

[16] = read-out: matrix metalloproteinase-10 (MMP10), MMP10 (gene 4319); assay: LTEA_HepaRG_MMP10: Life Technologies and Expression Analysis (LTEA) Assay for matrix metalloproteinase-10 (MMP10) using HepaRG (AID 2283517)
Summary of the method: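 HepaRG, collagen I, ~100,000 cells/well; serum-free induction medium; 48 h exposure, duplicate, 8-pt half-log to 100 uM, 0.5% DMSO. Readout: TaqMan qRT-PCR, normalized to ACTB/GAPDH/POLR2A; bidirectional fit vs DMSO.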

[17] = read-out: MicroRNA 122 (MIR122), gene 406906; assay: LTEA_HepaRG_MIR122: Life Technologies and Expression Analysis (LTEA) Assay for MicroRNA 122 (MIR122) using HepaRG (AID 2283516); further: the transcript read is the microRNA miR-122
Summary of the method: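 HepaRG plated 48 h, switched to serum-free induction medium, then treated in duplicate for 48 h (100 uM top, half-log steps, 0.5% DMSO vehicle). RNA isolated, qRT-PCR performed, concentration-response fitted both directions relative to DMSO.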

[18] = read-out: Keratin 19 (KRT19), KRT19 (gene 3880); assay: LTEA_HepaRG_KRT19: Life Technologies and Expression Analysis (LTEA) Assay for Keratin 19 (KRT19) using HepaRG (AID 2283512)
Summary of the method: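 KRT19 transcript measured by TaqMan qRT-PCR, referenced to three housekeeping genes, after HepaRG cells received test chemicals for 48 h. Eight half-log concentrations, top 100 uM, 0.5% DMSO vehicle; increases and decreases both fitted.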

OC1CCCCC1
outcome [1]: inactive
outcome [2]: inactive
outcome [3]: inactive
outcome [4]: inactive
outcome [5]: inactive
outcome [6]: inactive
outcome [7]: inactive
outcome [8]: inactive
outcome [9]: inactive
outcome [10]: inactive
outcome [11]: inactive
outcome [12]: inactive
outcome [13]: inactive
outcome [14]: inactive
outcome [15]: inactive
outcome [16]: inactive

CCCCCCC(=O)O
outcome [1]: inactive
outcome [2]: inactive
outcome [3]: inactive
outcome [4]: inactive
outcome [5]: inactive
outcome [6]: inactive
outcome [7]: inactive
outcome [8]: inactive
outcome [9]: inactive
outcome [10]: inactive
outcome [11]: inactive
outcome [12]: inactive
outcome [13]: inactive
outcome [14]: inactive
outcome [15]: inactive
outcome [16]: inactive

CCN(CC)CCNc1ccc(CNC=O)c2sc3ccc(OC)cc3c(=O)c12
AC50 [1]: 50 µM (active)
AC50 [2]: 50 µM (active)
outcome [3]: inactive
outcome [4]: inactive
AC50 [5]: 9.92 µM (active)
AC50 [6]: 74.3 µM (active)
outcome [7]: inactive
AC50 [8]: 85.6 µM (active)
AC50 [9]: 62.6 µM (active)
AC50 [10]: 94.1 µM (active)
AC50 [11]: 76.8 µM (active)
AC50 [12]: 75.2 µM (active)
AC50 [13]: 79 µM (active)
outcome [14]: inactive
AC50 [15]: 81.8 µM (active)
AC50 [17]: 27.5 µM (active)
AC50 [16]: 78.5 µM (active)

CC[C@H](c1ccc(O)cc1)[C@@H](CC)c1ccc(O)cc1
AC50 [1]: 79.8 µM (active)
AC50 [2]: 66.3 µM (active)
AC50 [3]: 70.2 µM (active)
outcome [4]: inactive
AC50 [5]: 94.4 µM (active)
AC50 [6]: 79.4 µM (active)
outcome [7]: inactive
AC50 [8]: 86.3 µM (active)
outcome [9]: inactive
AC50 [10]: 68.1 µM (active)
AC50 [11]: 77.3 µM (active)
outcome [12]: inactive
AC50 [18]: 90.8 µM (active)
AC50 [13]: 96.5 µM (active)
outcome [14]: inactive
AC50 [15]: 75.7 µM (active)
outcome [17]: inactive
outcome [16]: inactive

C#C[C@]1(O)CC[C@H]2[C@@H]3CCC4=CC(=O)CC[C@@H]4[C@H]3CC[C@@]21C
outcome [1]: inactive
outcome [2]: inactive
outcome [3]: inactive
outcome [4]: inactive
outcome [5]: inactive
outcome [6]: inactive
outcome [8]: inactive
outcome [9]: inactive
outcome [10]: inactive
outcome [11]: inactive
outcome [12]: inactive
outcome [18]: inactive
outcome [13]: inactive
outcome [14]: inactive
outcome [15]: inactive
outcome [17]: inactive
outcome [16]: inactive
